The values that follow come from PubChem BioAssay (NCATS).

“And” between values parts separate entries of the source, which are not always exact repeats. Equal entries are not always repeated. Results filed as inconclusive are left out. A number with no mark means an inactive call. The source made the active and inactive calls. Calls follow the shape of the dose curve; as a rule, active = well fitted curve in the direction sought with a large enough effect; inconclusive = small, poorly fitted or top-dose-only effect, or another doubt; inactive = no such curve, though single readings can be large; an effect the other way counts as inactive or inconclusive.

One experiment concerns MCC-26. In words: qHTS assay to identify novel small-molecules to repurpose for Merkel cell carcinoma treatment (AID 1296009). Also: nearly all actives have a fitted effect of over 60% in size. As to conditions: MCC and control cell lines, CellTiter-Glo viability, 72 h; series mostly up to 46 µM. A digest of the protocol:
(§1)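 72 hr, 37 degree celsius; NPC 8-pt / MIPE 11-pt dose response; compound pinned in DMSO; CellTiter-Glo, 10 min RT, luminescence; normalized to no-cell and DMSO controls.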
A general note: Quantitative high-throughput screening tests each substance at several concentrations.

Another experiment has as its system MKL-1. Described as above. As to conditions: MCC and control cell lines, CellTiter-Glo viability, 72 h; series mostly up to 46 µM. Summed up: as §1
The next experiment has as its system MKL-2. The experiment is described as above. The conditions noted are these: MCC and control cell lines, CellTiter-Glo viability, 72 h; series mostly up to 46 µM. Summed up: as §1
For orientation: ATP-based viability assays read luminescence as a measure of living cells.

The next experiment concerns NIH3T3. Described as above. As to conditions: MCC and control cell lines, CellTiter-Glo viability, 72 h; at 44.8 µM (top of the series) unless noted. A digest of the protocol:
as §1

A further experiment has as its system UISO. Described as above. The conditions noted are these: MCC and control cell lines, CellTiter-Glo viability, 72 h; series mostly up to 46 µM. Summed up:
as §1

The subject of another experiment is WaGa. The description is as above. As to conditions: MCC and control cell lines, CellTiter-Glo viability, 72 h; series mostly up to 46 µM. Summed up: as §1
The test system of another experiment is C33A. In words: Primary qHTS to identify gynecologic anti-cancer compounds using libraries of approved drugs and bioactive compounds (AID 1345084). Also: nearly all actives have a fitted effect of over 55% in size. Also: potency is read from the fitted curve at half-maximal effect. As to conditions: Gynecologic cancer cell panel viability, ATPlite luminescence, 48 h; series mostly up to 57.5 µM. A digest of the protocol: (§2)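 Five-concentration response, 48 h; readout is ATP-driven luciferase luminescence.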

The next experiment has as its system CAOV3. The description is as above. As to conditions: Gynecologic cancer cell panel viability, ATPlite luminescence, 48 h; series mostly up to 57.5 µM. A digest of the protocol:
as §2

For the next experiment, the system named is CASKI. The experiment is described as above. The conditions noted are these: Gynecologic cancer cell panel viability, ATPlite luminescence, 48 h; series mostly up to 57.5 µM. Summed up: as §2
For the next experiment, the system named is Es-2. The experiment is described as above. The conditions noted are these: Gynecologic cancer cell panel viability, ATPlite luminescence, 48 h; series mostly up to 57.5 µM. A digest of the protocol:
as §2

A further experiment has as its system JEG-3. The experiment is described as above. As to conditions: Gynecologic cancer cell panel viability, ATPlite luminescence, 48 h; series mostly up to 57.5 µM. Summed up: as §2
The subject of the next experiment is OV90. The experiment is described as above. As to conditions: Gynecologic cancer cell panel viability, ATPlite luminescence, 48 h; series mostly up to 57.5 µM. A digest of the protocol: as §2
In the next experiment the test system is PA-1. The description is as above. As to conditions: Gynecologic cancer cell panel viability, ATPlite luminescence, 48 h; series mostly up to 57.5 µM. Summed up:
as §2

The next experiment has as its system SKOV3. Described as above. The conditions noted are these: Gynecologic cancer cell panel viability, ATPlite luminescence, 48 h; series mostly up to 57.5 µM. A digest of the protocol: as §2
For the next experiment, the system named is Tov-21-G. The experiment is described as above. As to conditions: Gynecologic cancer cell panel viability, ATPlite luminescence, 48 h; series mostly up to 57.5 µM. Summed up: as §2
The next experiment concerns Tov112D. The description is as above. The conditions noted are these: Gynecologic cancer cell panel viability, ATPlite luminescence, 48 h; series mostly up to 57.5 µM. A digest of the protocol: as §2
Experiment [1] is described as follows: Drug repurposing screens with cells derived from glioblastoma tumor samples (AID 1345199). Also: nearly all actives have a fitted effect of over 40% in size. Also: potency is read from the fitted curve at half-maximal effect. The conditions noted are these: GBM patient neurospheres viability, ATP luminescence, 48 h. Summed up:
(§3)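 Four patient lines of CD133+ GBM neurospheres were screened at several concentrations; hits were retested in those lines plus three slower-growing GBM lines, using 48-hour treatment and ATP-based viability.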

A further experiment relates to astro. The description is as above. As to conditions: viability, ATP luminescence, 48 h; series mostly up to 45.9 µM. A digest of the protocol:
as §3

The test system of a further experiment is HeLa. In words: Primary qHTS to identify gynecologic anti-cancer compounds using libraries of approved drugs and bioactive compounds (AID 1345084). Also: nearly all actives have a fitted effect of over 55% in size. Also: potency is read from the fitted curve at half-maximal effect. As to conditions: Gynecologic cancer cell panel viability, ATPlite luminescence, 48 h; series mostly up to 57.5 µM. Summed up:
as §2

The test system of a further experiment is Hek293T. The experiment is described as above. As to conditions: Gynecologic cancer cell panel viability, ATPlite luminescence, 48 h, control line for the selectivity index; series mostly up to 57.5 µM. A digest of the protocol:
as §2

Where [2] appears, read: at 45.9 µM (top of the series), tumour line D.
The mark [3] stands for this setting: at 46.1 µM (top of the series), tumour line C.
Where [4] appears, read: at 45.9 µM (top of the series), tumour line B.
The mark [5] stands for this setting: at 46 µM (top of the series), tumour line A.
% is scaled to controls: 0 for no effect and ±100 for the full control effect.

As for `Oc1cn2c(n1)Nc1ccc(Cl)c(Cl)c1C2`, the Potency result in the experiment with MCC-26, in the experiment with MKL-1, with MKL-2, in the experiment with UISO, in the experiment with WaGa and with C33A was “inactive” throughout. Also, the Potency result in the experiment with CAOV3, in the experiment on CASKI, with Es-2, with JEG-3, in the experiment on OV90 and with SKOV3 was “inactive” throughout. In addition, the Potency entry with Tov-21-G, in the experiment on Tov112D and in the experiment on astro was “inactive” throughout. For the same compound, in the experiment on NIH3T3, the outcome is “inactive [at 17.4 µM]”. Besides, in the experiment on PA-1, the Potency was 0.355 µM (active). The activity, negative = cell killing was -7.52% in experiment [1] (setting [2]); -8.47% and 1.08% in experiment [1] (setting [3]).

Turning to `C[C@](N)(Cc1ccc(O)cc1)C(=O)O`, the activity change, negative = cytotoxicity in the experiment on MCC-26 was 5.04% [at 4.84 µM]; in the experiment with MKL-1, -2.87% [at 4.84 µM]; in the experiment on MKL-2, 7.48% [at 4.84 µM]; with UISO it was 17.6% [at 4.84 µM]; in the experiment on WaGa it was -0.23% [at 4.84 µM]; in the experiment with C33A, 11.8% [at 6.55 µM]. The activity change, negative = cytotoxicity in the experiment on CAOV3 is 1.31% [at 6.55 µM]; in the experiment with CASKI it was 2.23% [at 6.55 µM]; in the experiment with Es-2 it was -8.81% [at 6.55 µM]; with HeLa it was 0.756% [at 6.55 µM]; in the experiment on Hek293T, -0.946% [at 6.55 µM]; in the experiment on JEG-3 it was 2.69% [at 6.55 µM]. Moreover, the activity change, negative = cytotoxicity in the experiment with OV90 is 0.672% [at 6.55 µM]; in the experiment with PA-1, 12.1% [at 6.55 µM]; with Tov-21-G it was -3.06% [at 6.55 µM]; in the experiment with Tov112D, 0.865% [at 6.55 µM]. In the experiment with NIH3T3, the outcome is “inactive [at 4.96 µM]”. Besides, the activity, negative = cell killing is -4.97% in experiment [1] (setting [4]), 3.89% in experiment [1] (setting [2]), -16.9% in experiment [1] (setting [5]) and 0.308% in experiment [1] (setting [3]). Moreover, in the experiment on astro, the Potency entry is “inactive”.

In the case of `Cc1c(Cl)cccc1Nc1ccccc1C(=O)O`, the Potency entry in the experiment with MCC-26, in the experiment on MKL-1, in the experiment with MKL-2, in the experiment with UISO, in the experiment on WaGa and in the experiment with C33A was “inactive” in each case. In addition, the Potency entry in the experiment with CAOV3, with CASKI, with Es-2, in the experiment on HeLa, in the experiment with Hek293T and in the experiment on JEG-3 was “inactive” each time. Further, the Potency result with OV90, in the experiment with PA-1, in the experiment on SKOV3, in the experiment with Tov-21-G and with Tov112D was “inactive” throughout. For the same compound, the compound was classed as inactive in the experiment with NIH3T3. Besides, the activity, negative = cell killing in experiment [1] (setting [4]) was -21.5%; in experiment [1] (setting [2]), -17%; in experiment [1] (setting [3]), -5.72%. Also, the Potency in the experiment with astro is 11.2 µM (active).

Consider `O=C(O)c1ccccn1`, for which the Potency result in the experiment with MCC-26, in the experiment on MKL-1, in the experiment on MKL-2, in the experiment on UISO, in the experiment with WaGa and in the experiment on C33A was “inactive” throughout. Further, the Potency entry with CAOV3, with CASKI, in the experiment with Es-2, in the experiment on HeLa, in the experiment with Hek293T and in the experiment with JEG-3 was “inactive” each time. Besides, the Potency entry in the experiment on OV90, with PA-1, with Tov-21-G, in the experiment with Tov112D and in the experiment on astro was “inactive” each time. The outcome in the experiment on NIH3T3 was inactive. The activity, negative = cell killing in experiment [1] (setting [4]) was -12%; in [1] (setting [2]), -3.68%; in experiment [1] (setting [5]), -22.3%; in experiment [1] (setting [3]), 1.95%.

With `NS(=O)(=O)c1cc2c(cc1Cl)NC(CSCc1ccccc1)=NS2(=O)=O`, the Potency entry with MCC-26, with MKL-1, with MKL-2, in the experiment with UISO, in the experiment on WaGa and in the experiment with C33A was “inactive” throughout. The Potency result in the experiment with CASKI, in the experiment with Es-2, with HeLa, in the experiment on Hek293T, in the experiment on JEG-3 and in the experiment on OV90 was “inactive” throughout. Moreover, the Potency result in the experiment on PA-1, with SKOV3, with Tov-21-G, in the experiment with Tov112D and with astro was “inactive” in each case. For the same compound, in the experiment with NIH3T3, the compound was called inactive. Further, the activity, negative = cell killing is 5.29% in [1] (at 20 µM (top of the series), tumour line C); -6.25% in experiment [1] (at 21.2 µM (top of the series), tumour line B); -24.5% in [1] (at 21.2 µM (top of the series), tumour line D); -18.3% in experiment [1] (at 21.3 µM (top of the series), tumour line A).
